Data taken from PubChem BioAssay (NCATS).
Inconclusive results are not listed. Active and inactive are the calls of the source. The call rests on the fitted dose curve; in most records, active means well fitted curve in the direction sought with a large enough effect; inconclusive means small, poorly fitted or top-dose-only effect, or another doubt; inactive means no such curve, though single readings can be large; an effect the other way counts as inactive or inconclusive.

What was measured:
[1] = Quantitative High-Throughput drug screen in 47 multiple myeloma cell lines against the NCATS MIPE library collection: KMM1_JCRB cell viability assay (AID 1918960); further: nearly all actives have a fitted effect of over 30% in size
Summary of the method: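 500 cells/well; MIPE 4.0 library pinned in; 48 h, 37 °C, 5% CO2; CellTiter-Glo ATP luminescence. Controls: DMSO = 100% viability, medium only = 0%.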

[2] = Quantitative High-Throughput drug screen in 47 multiple myeloma cell lines against the NCATS MIPE library collection: KHM11_PLB cell viability assay (AID 1918962); further: nearly all actives have a fitted effect of over 35% in size
Summary of the method: (§1)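 Relative luminescence from CellTiter-Glo served as the viability signal, referenced to DMSO-treated (100%) and cell-free medium (0%) controls. Treatment lasted 48 hours at 37C with 500 cells per well.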

[3] = Quantitative High-Throughput drug screen in 47 multiple myeloma cell lines against the NCATS MIPE library collection: JIM3_ECACC cell viability assay (AID 1918963; further: nearly all actives have a fitted effect of over 35% in size)
Summary of the method: as §1

[4] = Quantitative High-Throughput drug screen in 47 multiple myeloma cell lines against the NCATS MIPE library collection: JIM1_ECACC cell viability assay (AID 1918964)
Summary of the method: (§2)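 Viability readout: CellTiter-Glo luminescence following 5 min room-temperature incubation with reagent. Prior exposure: 48 h, 37C, humidified 5% CO2, 500 cells per well.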

[5] = Quantitative High-Throughput drug screen in 47 multiple myeloma cell lines against the NCATS MIPE library collection: INA6_PLB cell viability assay (AID 1918965; further: nearly all actives have a fitted effect of over 55% in size)
Summary of the method: as §1

[6] = Quantitative High-Throughput drug screen in 47 multiple myeloma cell lines against the NCATS MIPE library collection: JJN3_DSMZ cell viability assay (AID 1918966; further: nearly all actives have a fitted effect of over 50% in size)
Summary of the method: as §2

[7] = Quantitative High-Throughput drug screen in 47 multiple myeloma cell lines against the NCATS MIPE library collection: Karpas25_ECACC cell viability assay (AID 1918968; further: nearly all actives have a fitted effect of over 35% in size)
Summary of the method: as §2

[8] = Quantitative High-Throughput drug screen in 47 multiple myeloma cell lines against the NCATS MIPE library collection: KMS27_JCRB cell viability assay (AID 1918970); further: nearly all actives have a fitted effect of over 30% in size
Summary of the method: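 Luminescent ATP read-out (CellTiter-Glo, 5 min at room temperature) after 48 h compound exposure of 500 KMS27_JCRB cells per well; DMSO wells define full viability and media-only wells zero.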

[9] = Quantitative High-Throughput drug screen in 47 multiple myeloma cell lines against the NCATS MIPE library collection: H1112_PLB cell viability assay (AID 1918967; further: nearly all actives have a fitted effect of over 30% in size)
Summary of the method: as §2

Measured: Potency
Potency means the concentration at half of the fitted maximal effect.

O=C1C(Cl)=C(NCCN2CCOCC2)C(=O)c2ncccc21
active: [1] 3.32 µM | [2] 9.35 µM | [3] 8.33 µM | [4] 2.96 µM | [5] 2.96 µM | [6] 3.72 µM | [7] 2.64 µM | [8] 2.64 µM

CO[C@@H](C(=O)N1Cc2[nH]nc(NC(=O)c3ccc(N4CCN(C)CC4)cc3)c2C1)c1ccccc1
active: [1] 7.43 µM | [2] 10.5 µM | [3] 4.69 µM | [4] 16.6 µM | [5] 0.372 µM | [6] 23.5 µM | [7] 16.6 µM

O=c1ccn([C@@H]2O[C@H](CO)[C@H](O)[C@H]2O)c(=O)[nH]1
not listed: [4] | [7] | [8]
inactive: all other assays above

NC(CO)(CO)CCc1ccc(Sc2cccc(OCc3ccccc3)c2)cc1Cl
active: [1] 18.7 µM | [2] 7.43 µM | [3] 13.2 µM | [4] 16.6 µM | [5] 9.35 µM | [7] 7.43 µM | [8] 11.8 µM

N#CC1(c2ccc(NC(=O)c3cccnc3NCc3ccncc3)cc2)CCCC1
active: [5] 18.7 µM
inactive: [1] | [2] | [3] | [4] | [8]

COc1ccc(C2CC(c3ccccc3)=NN2c2ccc(S(N)(=O)=O)cc2)cc1 (stereo unspecified)
active: [1] 18.7 µM | [3] 18.7 µM | [4] 14.8 µM | [5] 23.5 µM | [9] 14.8 µM
inactive: [2]

CCOc1ccc(Nc2nc(-c3c(C)nc4ccccn34)cs2)cc1
inactive: [3]
active: [1] 0.001 µM | [2] 0.0743 µM | [5] 0.0026 µM | [6] 5.26 µM

NC(=O)c1cccc(-c2cc(Nc3ccc(OC(F)(F)F)cc3)ncn2)c1
active: [1] 14.8 µM | [2] 14.8 µM | [3] 18.7 µM | [5] 14.8 µM | [8] 18.7 µM

NC1=N[C@@]2(c3cc(NC(=O)c4ccc(F)cn4)ccc3F)COC[C@@H]2CS1
active: [1] 3.32 µM | [2] 13.2 µM | [4] 0.935 µM | [5] 14.8 µM | [9] 10.5 µM | [7] 14.8 µM | [8] 0.264 µM
inactive: [3]

O=C1c2c(O)cc(O)cc2O[C@H](c2cc(O)c(O)c(O)c2)[C@H]1O
active: [4] 5.9 µM | [6] 16.6 µM
not listed: [5] | [7]
inactive: all other assays above

CC=CC(=O)N(CC)c1ccccc1C
not listed: [6] | [9]
inactive: all other assays above

Cc1nc(N)sc1-c1ccnc(Nc2ccc(N3CCOCC3)cc2)n1
active: [1] 4.69 µM | [2] 6.62 µM | [3] 14.8 µM | [5] 1.48 µM | [6] 11.8 µM | [9] 16.6 µM | [7] 5.9 µM

COc1ccc(-c2cc(=O)c3c(O)cc(O)cc3o2)cc1O
active: [1] 7.43 µM | [2] 10.5 µM | [3] 7.43 µM | [4] 9.35 µM | [5] 8.33 µM | [7] 3.72 µM

COc1cc2ncnc(-n3nc(-c4ccccn4)nc3N)c2cc1OC
active: [1] 1.05 µM | [2] 5.9 µM | [3] 8.33 µM | [5] 7.43 µM | [6] 4.69 µM | [9] 0.743 µM | [8] 0.0935 µM

C[C@]12CC[C@@H]3c4ccc(O)cc4C[C@@H](CCCCCCCCCS(=O)CCCC(F)(F)C(F)(F)F)[C@H]3[C@H]1CC[C@H]2O (stereo partly specified)
not listed: [6] | [7] | [9]
inactive: all other assays above

CC(=Cc1ccccc1)C=C1SC(=S)N(CC(=O)O)C1=O
active: [8] 0.59 µM
not listed: [4] | [6]
inactive: all other assays above

CC(=O)O[C@]1(C(C)=O)CC[C@@H]2[C@@H]3C[C@H](C)C4=CC(=O)CC[C@]4(C)[C@H]3CC[C@@]21C
inactive: [2] | [3] | [4] | [8]
active: [1] 4.69 µM | [5] 18.7 µM | [6] 20.9 µM

CC[C@H]1OC(=O)[C@H](C)C(=O)[C@H](C)[C@@H](O[C@H]2O[C@H](C)C[C@H](N(C)C)[C@@H]2O)[C@](C)(OC)C[C@@H](C)C(=O)[C@H](C)[C@H]2N(CCCCn3cnc(-c4cccnc4)c3)C(=O)O[C@]12C
active: [1] 3.72 µM | [9] 13.2 µM
not listed: [6]
inactive: all other assays above

CN1[C@@H]2CCC[C@@H]1CC(NC(=O)c1nn(C)c3ccccc13)C2 (stereo partly specified)
not listed: [4] | [6] | [8]
inactive: all other assays above

COc1cccc2c1CCCC2CCCN1CCN(C2CCCCC2)CC1 (stereo unspecified)
active: [1] 18.7 µM | [2] 18.7 µM | [3] 23.5 µM | [5] 16.6 µM | [6] 20.9 µM | [7] 18.7 µM | [8] 16.6 µM

CC(C)OC(=O)C(C)(C)Oc1ccc(C(=O)c2ccc(Cl)cc2)cc1
active: [2] 26.4 µM | [6] 16.6 µM
inactive: [1] | [3]

CC(C)OC(=O)CCCC=CC[C@@H]1[C@H](C=C[C@@H](O)COc2cccc(C(F)(F)F)c2)[C@H](O)C[C@@H]1O
inactive: [1] | [4]
active: [2] 23.5 µM | [3] 20.9 µM | [5] 11.8 µM | [9] 18.7 µM | [7] 16.6 µM

CC(=O)Nc1ccc([C@H](C)C(=O)Nc2ncc(C(C)C)s2)cc1
active: [1] 5.26 µM | [2] 4.69 µM | [3] 7.43 µM | [4] 1.66 µM | [5] 4.18 µM | [9] 4.18 µM | [7] 1.05 µM

CC(C)(C)c1cc(C(=O)O)c(NC(=O)Nc2ccc3[nH]ncc3c2)s1
not listed: [6] | [7]
inactive: all other assays above

CN(C)c1cc(NC(=O)CNC(C)(C)C)c(O)c2c1C[C@@H]1C[C@H]3[C@H](N(C)C)C(=O)C(C(N)=O)=C(O)[C@@]3(O)C(=O)C1=C2O
not listed: [4] | [6] | [7]
inactive: all other assays above

CC(=O)N(C)C1(c2ccccc2)CCN(CCC[C@]2(c3ccc(Cl)c(Cl)c3)CCCN(C(=O)c3ccccc3)C2)CC1
active: [1] 14.8 µM | [2] 16.6 µM | [3] 20.9 µM | [5] 10.5 µM | [6] 18.7 µM | [9] 20.9 µM | [7] 16.6 µM | [8] 23.5 µM

Cn1c(N2CCCCS2(=O)=O)nc(C(=O)NCc2ccc(F)cc2)c(O)c1=O
inactive: [1] | [2] | [3] | [5] | [9]
active: [7] 20.9 µM

O=C(Nc1ccccc1Br)N[C@@H]1CCN(c2ccc(C(F)(F)F)cn2)C1
active: [2] 14.8 µM | [3] 18.7 µM | [5] 16.6 µM | [7] 18.7 µM
inactive: [1]

CNC(=O)c1ccc2cc(C3(O)CCn4cncc43)ccc2c1 (stereo unspecified)
not listed: [5] | [7] | [8]
inactive: all other assays above

O=C(O)c1ccccc1C(=O)Nc1ccc(-c2ccccc2)cc1
not listed: [4] | [6] | [7]
inactive: all other assays above

CC(C)(C)COc1ccc(-n2cc(C(=O)O)cn2)cc1C#N
not listed: [4] | [7]
inactive: all other assays above

O=c1[nH]cnc2c1ncn2[C@H]1CC[C@@H](CO)O1
inactive: [1] | [2] | [3] | [4] | [9]

CCOC(=O)C1=C(N)Oc2ccc(Br)cc2C1C(C#N)C(=O)OCC (stereo unspecified)
active: [1] 16.6 µM | [2] 20.9 µM | [3] 23.5 µM | [5] 18.7 µM | [6] 20.9 µM | [7] 20.9 µM

CN1CCN(CCOc2cc(OC3CCOCC3)c3c(Nc4c(Cl)ccc5c4OCO5)ncnc3c2)CC1
active: [1] 14.8 µM | [2] 18.7 µM | [3] 23.5 µM | [4] 20.9 µM | [5] 2.96 µM | [9] 23.5 µM | [7] 16.6 µM

Cc1c(NC(=O)c2ccc(C(C)(C)C)cc2)cccc1-c1cn(C)c(=O)c(Nc2ccc(C(=O)N3CCOCC3)cc2)n1
active: [1] 6.62 µM | [3] 13.2 µM | [5] 23.5 µM | [6] 14.8 µM | [7] 16.6 µM
inactive: [2]

CNC1CCC(N(Cc2cccc(-c3ccncc3)c2)C(=O)c2sc3c(F)ccc(F)c3c2Cl)CC1 (stereo unspecified)
active: [1] 18.7 µM | [2] 0.469 µM | [3] 16.6 µM | [4] 14.8 µM | [5] 8.33 µM | [9] 18.7 µM | [8] 18.7 µM

CC[C@@]1(O)C[C@H](O[C@H]2C[C@H](N(C)C)[C@H](O[C@H]3C[C@H](O)[C@H](O[C@H]4CCC(=O)[C@H](C)O4)[C@H](C)O3)[C@H](C)O2)c2c(cc3c(c2O)C(=O)c2c(O)cccc2C3=O)[C@@H]1C(=O)OC
active: [1] 5.9 µM | [2] 0.132 µM | [3] 0.332 µM | [5] 0.0662 µM | [6] 0.296 µM | [9] 0.833 µM | [7] 0.372 µM
inactive: [8]

COc1cccc(-c2cc(=O)c3ccccc3o2)c1N
inactive: [1] | [8]
active: [2] 5.26 µM | [3] 3.72 µM | [5] 2.35 µM | [7] 1.66 µM

O=C(OCC#CCSc1nnc(-c2cccc3ccccc23)o1)c1cc2ccccc2s1
not listed: [6] | [9]
inactive: all other assays above

O=C(NCc1ccncc1)C12C[C@H]3C[C@@H](C1)CC(c1ccc(Cl)cc1)(C3)C2
active: [1] 23.5 µM | [3] 23.5 µM | [4] 13.2 µM | [5] 20.9 µM | [7] 20.9 µM | [8] 8.33 µM
inactive: [2]
